Source: PubChem (National Center for Advancing Translational Sciences (NCATS))
Compounds with a hit are over-represented: about 6.9% of the library has one in this group of screens.
Giardia kill: Giardia lamblia killing | Giardia lamblia trophozoite viability | activity change, % at 7.66 µM, hits read low | 340,000 tested, 0.15% active | AID 540267; in the data active = activity change below about -80%; inconclusive = between about -30% and that limit;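 note: parasites exposed to compound for two days anaerobically before the ATP read; % is set by controls: 0 for no effect and ±100 for the full control effect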
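Trophozoites 100 cells/well + cpd; 48 hrs, 37 deg C, anaerobic. ATPLite 1-Step added, 15-30 min RT, luminescence read (ATP-based viability).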
MCF10A rerep: induces DNA re-replication in MCF 10a normal breast cells; Potency, µM (series often up to 46.1 µM), for the others: at the highest dose activity, positive = re-replication, usual class: activators; MCF 10A DNA re-replication, Hoechst nuclear intensity, 48 h; 350,000 tested, 2.9% active; AID 624296; note: potency is the fitted concentration of half-maximal effect; % of control where 0% means no effect; nearly all actives have a fitted effect of over 50% in size
SW480 rerep: inducers of DNA re-replication in SW480 colon cancer cells. SW480 DNA re-replication, Hoechst DNA content imaging, 48 h. Potency, µM (series often up to 46.1 µM), without a hit: at the top dose re-replication activation, hits mostly activators. 340,000 tested, 1.8% active. AID 624297; note: potency is the fitted concentration of half-maximal effect; % of control where 0% means no effect; nearly all actives have a fitted effect of over 55% in size
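Per well, 250 cells were exposed to pinned compound for 48 hr. Nuclear DNA was visualised with Hoechst (40 min, 37 C) and total object intensity recorded by fluorescence scanning.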
IL-1B inflam inh: blocks inflammasome-driven IL-1 beta release | activity change, % at 57.5 µM | THP-1 LPS/ATP IL-1B secretion, AlphaLISA, 16 h; active compounds read low | AID 743279 | 360,000 tested, 4.7% active; in the data active = activity change below about -50%; inconclusive = mostly about -30% to -49%; note: % is set by controls: 0 for no effect and ±100 for the full control effect
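THP-1 cells pretreated 1 hr with compounds (up to 57.5 uM final), then stimulated with LPS (250 ng/mL final) plus ATP (1.25 mM final); secreted IL-1B measured by AlphaLISA after 16 hr, decreased signal indicating inhibition.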
Vif-A3G inh: blocks the Vif interaction with human APOBEC3G; AID 602310; 410,000 tested, 0.076% active; Potency, µM (series often up to 46.1 µM), for inactives: at the highest dose activity, negative = active, most hits filed as inhibitors; HeLa A3G-eYFP + Vif (tagged APOBEC3G with the HIV-1 protein that degrades it), YFP fluorescence, overnight; note: potency is the fitted concentration of half-maximal effect; % is set by controls: 0 for no effect and ±100 for the full control effect; nearly all actives have a fitted effect of over 60% in size
Target sequence (Q9HC16 whole entry, looked up): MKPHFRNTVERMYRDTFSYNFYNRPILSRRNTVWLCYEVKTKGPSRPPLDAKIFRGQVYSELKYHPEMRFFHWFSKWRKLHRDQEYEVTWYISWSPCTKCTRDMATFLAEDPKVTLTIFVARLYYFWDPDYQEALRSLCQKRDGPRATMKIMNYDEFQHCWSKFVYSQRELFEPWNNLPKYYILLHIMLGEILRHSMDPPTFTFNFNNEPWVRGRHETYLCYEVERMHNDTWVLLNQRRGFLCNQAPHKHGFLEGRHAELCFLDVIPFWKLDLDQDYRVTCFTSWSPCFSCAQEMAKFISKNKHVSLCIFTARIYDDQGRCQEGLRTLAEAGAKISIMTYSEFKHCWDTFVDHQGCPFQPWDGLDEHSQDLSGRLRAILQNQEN
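HeLa cells stably expressing Vif and C-terminally eYFP-tagged A3G, seeded overnight at 37 deg C, then exposed to compound by pintool overnight at 37 deg C. Rise in yellow fluorescence (Ex 488/Em 500-530, Acumen) marks blocked Vif-driven A3G degradation.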
Vif-A3F inh: inhibitors of Vif-A3F interaction | HeLa A3F-eYFP + Vif (tagged APOBEC3F with the HIV-1 protein that degrades it), YFP fluorescence increase | Potency, µM (highest dose often 46.1 µM), without a hit: top-dose activity, negative = active | 390,000 tested, 0.2% active; note: potency is the fitted concentration of half-maximal effect; % of control where 0% means no effect; nearly all actives have a fitted effect of over 65% in size
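HeLa cells stably expressing A3F-eYFP plus Vif, plated and incubated overnight at 37 deg C, then exposed to compounds overnight at 37 deg C. Blocked degradation read as raised yellow fluorescence (Ex 488/Em 500-530).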
An asterisk follows results filed as active; ? = inconclusive; nt = not tested or not shown; ! = a repeat was not active. Unless noted, calls come from the whole dose curve; as a rule, active = well fitted curve in the direction sought with a large enough effect; inconclusive = small, poorly fitted or top-dose-only effect, or another doubt; inactive = no such curve, though single readings can be large; an effect the other way counts as inactive or inconclusive.

SMILES | Giardia kill | MCF10A rerep | SW480 rerep | IL-1B inflam inh | Vif-A3G inh | Vif-A3F inh
COc1cc2cnc(-c3ccccc3)c(-c3ccc([N+](=O)[O-])cc3)c2cc1OC | 15 | 16% | 3% | -10 | 1% | -2%
Cc1ccc(C(C[N+](=O)[O-])Sc2ccc(N)cc2)cc1 (centres undefined) | -5 | 7.3µM* | ? | nt | -17% | 4%
C/C(=N\Nc1ccc([N+](=O)[O-])cc1)c1cccc(N)c1 | -11 | ? | 6% | -29 | -9% | -15%
CC(=O)Nc1ccc(C2=NNC(=Nc3ccc(S(=O)(=O)N4CCOCC4)cc3)SC2)cc1 | 17 | 9% | ? | -52* | 1% | 3%
O=C(CS(=O)(=O)c1cccc2nsnc12)N1CCN(c2cccc(C(F)(F)F)c2)CC1 | nt | nt | nt | nt | 1% | -1%
Cn1c(SCc2nc3ccccc3c(=O)[nH]2)nc2ccccc21 | 28 | -27% | 2% | 22 | -6% | 15%
O=C(NCCc1ccccc1)c1ccc2c(c1)OCCO2 | -81* | 11% | -6% | -10 | 1% | -2%
COC(=O)c1ccc(C(=O)NC2CCCc3c2cnn3-c2ccc(C)c(C)c2)cc1 (centres undefined) | 4 | 2.3µM* | 6.5µM* | 8 | ? | -5%
COc1ccc(-n2nc3ccc(N)cc3n2)cc1 | nt | nt | nt | 39 | -4% | 0%
CN1CCCCC1CCN1c2ccccc2Sc2ccc(S(C)=O)cc21 (centres undefined) | 8 | ? | 14% | -52* | -4% | -6%
COc1ccc(NC(=O)c2sc3nc(C)nc(N4CCOCC4)c3c2C)c(OC)c1 | 13 | -1% | 17% | 10 | 1% | 9%
CCCCNc1c(-c2ccc(OC)c(SC3CCCCC3)c2)nc2cnccn12 | 13 | 16µM* | ? | -70* | -19% | -17%
CCOc1ccccc1N(CC)C(=O)c1noc2c1COc1ccc(C)cc1-2 | nt | nt | nt | nt | -18% | 1%
CCOc1ccc(CNC(=O)c2cnc3sc(N(CC)CC)nn3c2=O)cc1OC | nt | nt | nt | nt | -3% | 3%
O=C(N/N=C/c1cccc(O)c1)c1ccc(NC(=O)C2CCCCC2)cc1 | -6 | 19% | -4% | -2 | 0% | -10%
Cc1ccc(OCC(=O)Nc2ccc(O)c(-c3nc4ccccc4o3)c2)cc1 | 17 | 16µM* | -6% | -25 | -1% | 3%
CCN(Cc1ccccc1)C(=O)c1ccc(CNS(=O)(=O)c2ccc(C)cc2)cc1 | 8 | 21µM* | 82% | -16 | -1% | -9%
Cc1cccc(NC(=O)CSc2nc(-c3cccs3)cc(C(F)(F)F)c2C#N)c1 | nt | nt | nt | nt | -2% | 3%
CC(C)c1ccc(OCC(=O)Nc2c(C(=O)c3ccc(F)cc3)oc3ccccc23)cc1 | nt | nt | nt | nt | -3% | -5%
COc1ccc(NC(=S)N/C(=N/CS(=O)(=O)c2ccccc2)c2ccccc2)cc1 | -6 | 16µM* | ? | -1 | -1% | -1%
CCOC(=O)C(Cc1c[nH]c2ccccc12)NC(=O)COc1ccc(Cl)c(C)c1 (centres undefined) | nt | nt | nt | nt | -4% | -14%
CSc1ccc(C(=O)C2CCCN(C(=O)c3ccc4c(c3)no[n+]4[O-])C2)cc1 (centres undefined) | 3 | 18µM* | -3% | -67* | -2% | 1%
CC1CCCN(Cc2c(O)ccc3c(=O)c(-c4nc5ccccc5s4)c(N)oc23)C1 (centres undefined) | 5 | 21µM* | ? | -116* | -12% | -14%
C#CCN(C[C@@H]1[C@@H](OC(=O)NCCCCCC)[C@@H](OC(=O)NCCCCCC)Cn2c(=O)ccc(=O)n21)S(=O)(=O)c1ccc(C)cc1 | nt | nt | nt | -107* | ? | 0%
O=C(Nc1cccc(F)c1)c1oc2ccccc2c1NC(=O)C12CC3CC(CC(C3)C1)C2 | nt | nt | nt | nt | 1% | -11%
SMILES | Giardia kill | MCF10A rerep | SW480 rerep | IL-1B inflam inh | Vif-A3G inh | Vif-A3F inh
COc1cc(OC)cc(C(=O)Nc2cccc(-c3cn4ccsc4n3)c2)c1 | nt | nt | nt | nt | -7% | 3%
Cc1cc(NS(=O)(=O)c2ccc(N)cc2)nc(C)n1 | nt | -2% | 1% | nt | nt | nt
Cc1ccc(Nc2cc(C)c3ccc(O)cc3n2)cc1C | -17 | 23µM* | ? | -18 | -6% | -1%
COc1ccc(S(=O)(=O)c2c(Nc3ccccc3F)sc(C(=O)c3cccc(OC)c3)c2N)cc1 | nt | nt | nt | nt | -17% | -1%
CCCCN(Cc1cc2cc(C)ccc2[nH]c1=O)C(=O)c1cccc(Cl)c1 | nt | nt | nt | nt | -4% | 1%
CC(=O)N1N=C(c2cccc([N+](=O)[O-])c2)OC1c1ccccc1Cl (centres undefined) | -7 | 17% | -1% | 9 | -7% | 0%
O=C(CCS(=O)(=O)c1cc(Br)cc2c1N(C(=O)C1CC1)CC2)NCc1ccccc1Cl | nt | nt | nt | nt | 2% | -3%
COc1cc2c(cc1OC)C1=CC(=O)C(=O)N1C(C)(C)C2 | -6 | 4% | ? | -19 | 7.1µM* | ?
COc1cc(NC(=O)c2noc3c2CCc2ccccc2-3)cc(OC)c1OC | nt | nt | nt | nt | -3% | 4%
Fc1ccc(CCNC(=S)Nc2ccc(F)c(Cl)c2)cc1 | 2 | ? | -1% | -83* | 2% | -13%
CCN(CC)CCN1CCn2c3c(c4cc(C)ccc42)CCCC31 (centres undefined) | -17 | 4.1µM* | 15µM* | ? | 4% | 2%
Cc1ccc2nc3c(cc(C(=O)NCCCn4ccnc4)n3C)c(=O)n2c1 | 34 | 15µM* | ? | -26 | 2% | 0%
Cc1ccc(NC(=O)CN(C)S(=O)(=O)c2ccc(Br)s2)cc1F | -3 | ? | -3% | -62* | 0% | -4%
O=C(COc1ccc(Cl)cc1)Nc1ccc(Cc2ccncc2)cc1 | -2 | ? | -11% | -71* | -6% | -6%
COc1ccc(/C=C2\Sc3ccc(C(=O)NCc4cccnc4)cc3N(C)C2=O)cc1OC | -16 | ? | ? | -80* | -2% | 10%
COc1ccccc1CCNC(=O)Cc1c(C)c2cc3c(C(C)(C)C)coc3c(C)c2oc1=O | nt | nt | nt | nt | 4% | 3%
CCOC(=O)CNC(=O)CSc1nc(Cc2cccs2)nc2ccccc12 | -19 | -8% | -1% | -11 | -1% | -5%
NC(c1ccccc1)c1csc(NC(=O)NCCc2ccccc2)n1 (centres undefined) | nt | nt | nt | -63* | -4% | nt
Cc1ccc(OCC(O)CNC2CCCC2)c(C)c1 (centres undefined) | 3 | 8% | -1% | -8 | 4% | -4%
COc1cccc(C#CC2=CC(=O)C[C@H](c3ccc(F)cc3)C2)c1 | nt | nt | nt | -93* | ? | -10%
